Laboratory results as given in the supplement of paper PMC4466140.

Target: SpBzz1-D2
Experiment: SPOT peptide array binding signal intensity (averaged, normalized) (arbitrary units (background-subtracted, floor 0; scale differs between SH3 domains)); higher = stronger binding of the SH3 domain to the peptide
Outline: (§1)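 The binding signal is the normalized, background-subtracted spot intensity averaged over replicates; its arbitrary units differ between domains. It was obtained by incubating 10 μg/ml GST-fused SH3 domains from four yeast species overnight at 4°C in TBS-based blocking buffer on cellulose membranes with synthetic 15-mer peptides, cysteines replaced by serines, then detecting with anti-GST antibody, HRP anti-mouse secondary and luminol.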

Row | Binder | SPOT peptide array binding signal intensity
1 | NSMRPPLLIPAATTK | 53.8

Target: SpCyk3
Experiment: as above
Outline: as §1

Row | Binder | SPOT peptide array binding signal intensity
2 | NSMRPPLLIPAATTK | 3

Target: SpHof1
Experiment: as above
Outline: as §1

Row | Binder | SPOT peptide array binding signal intensity
3 | NSMRPPLLIPAATTK | 36

Target: SpHof1-2
Experiment: as above
Outline: as §1

Row | Binder | SPOT peptide array binding signal intensity
4 | NSMRPPLLIPAATTK | 31.8

Target: SpHof1-3
Experiment: as above
Outline: as §1

Row | Binder | SPOT peptide array binding signal intensity
5 | NSMRPPLLIPAATTK | 41

Target: SpHse1
Experiment: as above
Outline: as §1

Row | Binder | SPOT peptide array binding signal intensity
6 | NSMRPPLLIPAATTK | 444

Target: SpLsb1
Experiment: as above
Outline: as §1

Row | Binder | SPOT peptide array binding signal intensity
7 | NSMRPPLLIPAATTK | 34.2

Target: SpLsb4
Experiment: as above
Outline: as §1

Row | Binder | SPOT peptide array binding signal intensity
8 | NSMRPPLLIPAATTK | 761

Target: SpMyo1
Experiment: as above
Outline: as §1

Row | Binder | SPOT peptide array binding signal intensity
9 | NSMRPPLLIPAATTK | 56.2

Target: SpNbp2
Experiment: as above
Outline: as §1

Row | Binder | SPOT peptide array binding signal intensity
10 | NSMRPPLLIPAATTK | 116

Target: SpPex13
Experiment: as above
Outline: as §1

Row | Binder | SPOT peptide array binding signal intensity
11 | NSMRPPLLIPAATTK | 37

Target: SpRvs167
Experiment: as above
Outline: as §1

Row | Binder | SPOT peptide array binding signal intensity
12 | NSMRPPLLIPAATTK | 68.2

Target: SpSla1-D1-D2
Experiment: as above
Outline: as §1

Row | Binder | SPOT peptide array binding signal intensity
13 | NSMRPPLLIPAATTK | ≤ 0

Target: SpSla1-D3
Experiment: as above
Outline: as §1

Row | Binder | SPOT peptide array binding signal intensity
14 | NSMRPPLLIPAATTK | 200
